# HCMV inh: blocks human cytomegalovirus replication. HFF cells, HCMV-luciferase reporter, 72 h; hits give low values. activity change, negative = inhibition, % at 57.5 µM. hit rate 4.5% among 410,000. AID 1259415; in the data active means activity change below about -60%; inconclusive means no clear call, values can overlap the other calls; inactive means above about -39%
#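 Cell-based, HFFs, 1000 cells/well, 16 h 37C; cpds in DMSO + HCMV-luc, MOI 1 PFU/cell; 72 h 37C; OneGlo luminescence after 5 min RT; norm. to buffer vs Salinomycin 10uM.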
# FMDV antiviral: antivirals against foot and mouth disease virus; AID 1159524; hit rate 1.2% among 410,000; Potency, µM (highest dose often 57.9 µM), inactives show top-dose activity change, negative = inhibition, actives largely listed as inhibitors; FMDV antiviral cell-based qHTS; calls by dose curve; tested in HEK293T cells; further: read-out not given here; potency means the concentration at half of the fitted maximal effect; nearly all actives have a fitted effect of over 45% in size
# Lassa entry inh: Lassa virus entry inhibition. Lassa virus pseudotype entry inhibition, cell reporter. Potency, µM (series often up to 37.9 µM), for inactives: at the highest dose activity change, negative = inhibition, usual class: inhibitors. hit rate 1.2% among 300,000; calls by dose curve; tested in HEK293 cells; further: potency means the concentration at half of the fitted maximal effect; nearly all actives have a fitted effect of over 50% in size
# MARV entry inh: Marburg virus entry inhibition; Marburg virus pseudotyped entry inhibition, cell reporter; Potency, µM (highest dose often 37.8 µM), for the others: top-dose activity change, negative = inhibition, usual class: inhibitors; hit rate 1.8% among 300,000; AID 540276; calls by dose curve; tested in HEK293 cells; further: potency means the concentration at half of the fitted maximal effect
# Numbers without * were called inactive; u = inconclusive; x = no result given; + = active, no number; ! = a repeat was not active; [ ] = dose if it differs, or a comment. Rows were chosen to be rich in hits. Some 6.2% of all compounds tested hit in one or more screens of this group. On the % scale 0 is the no-effect control and ±100 the full control effect.
SMILES,HCMV inh,FMDV antiviral,Lassa entry inh,MARV entry inh
Cc1ccc(-n2c(-c3ccccc3)c[nH]c2=S)cc1,-74.0*,u,u,-1.6%[46.1 µM]
CCc1nnc(NC(=O)c2nc(S(=O)(=O)Cc3cccc(C)c3)ncc2Cl)s1,-101.3*,4.47µM*,u,u
COc1ccc(NC(=O)C2Cc3c(-c4ccc(NC(C)=O)cc4)ccnc3O2)cc1OC (configuration not stated),-35.8,-14.0%,x,x
O=C(Cn1cc(S(=O)(=O)Cc2cccc(Cl)c2)c2ccccc21)Nc1ccccc1C(F)(F)F,u,2.0%,-0.3%[46.1 µM],x
CC(=O)N1c2ccccc2Oc2cc3ccccc3cc21,15.9,19.4%,u,u
CCOC(=O)Cn1c(S(=O)(=O)Cc2ccc(F)cc2)nc(-c2ccccc2)c1-c1ccccc1,-78.1*,-3.1%,2.59µM*,4.11µM*
Cn1c(=O)c2cc(NC(=O)NCCc3cccs3)ccc2n1Cc1ccccc1,-76.8*,14.4%,x,x
COc1ccc(CNC(=O)c2cc(-c3ccc(OC)c(OC)c3)nc3n[nH]c(-c4ccc(C)cc4)c23)cc1,-97.5*,-19.1%,-15.6%[46.1 µM],x
CC(=O)N1c2ccc(S(=O)(=O)N3CCC(C(=O)N4CCN(c5cccc(C(F)(F)F)c5)CC4)CC3)cc2CC1C (configuration not stated),-65.6*,u,x,x
CC(=O)c1cccc(CN2CCC(C(=O)Nc3cccc(-c4ccn[nH]4)c3)CC2)c1,u,31.6µM*,2.6%,u
COc1ccccc1C(=O)Nc1ccc2nc(SCC(=O)N(C)C)sc2c1,13.1,-25.0%,-6.9%,-0.5%
CC1(C)OC2CC3C4CC(F)C5=CC(=O)C=CC5(C)C4C(O)CC3(C)[C@]2(C(=O)CO)O1 (some centres not stated),x,-0.7%,x,x
O=C(CN1CCNCC1)NC1CCCCC1,4.8,x,x,x
CC(C)(C)C1CCc2c(sc(NC(=O)C3CCCO3)c2C(N)=O)C1 (configuration not stated),u,-7.6%,17.8µM*,u
Cc1ccccc1S(=O)Cc1ccc(C(=O)N2CCN(c3cccc(C)c3C)CC2)o1 (configuration not stated),-83.5*,-24.8%,u,x
CC(C)OP(=O)(OC(C)C)/C(C=O)=N\Nc1ccc([N+](=O)[O-])cc1,-90.6*,-29.7%,x,x
C[C@H](CO)N1C[C@H](C)[C@H](CN(C)C(=O)Nc2cccc(F)c2)Oc2cc(Br)ccc2S1(=O)=O,-25.9,x,x,x
COc1cc(CNCCN2CCOCC2)ccc1OCc1ccc(Cl)cc1,-34.6,-11.3%,-14.9%,u
O=S(=O)(Oc1ccccc1N1CCCCC1)c1ccccc1,-61.4*,-0.4%,-2.5%[46.1 µM],u
Cc1cccc(N2CCN(C(=O)Cn3cnc4sc(C)c(S(=O)(=O)N5CCN(c6ncccn6)CC5)c4c3=O)CC2C)c1 (configuration not stated),-8.3,-19.2%,u,u
Cc1cccc(NC(=O)c2sc3nc(C)nc(N4CCOCC4)c3c2C)c1,-22.2,-11.5%,x,x
CCOC(=O)C(C(=O)OCC)C(C(=O)OCC)N1CCOCC1 (configuration not stated),-105.4*,31.6µM*,11.3%,u
CC1(C)C(=O)Nc2ccccc2N1C(=O)Cn1ncc(Cl)c(Cl)c1=O,11.7,-21.7%,x,x
CCOC(=O)C1=C(CN2CCN(c3ccc(OC)cc3)CC2)NC(=O)NC1c1ccc(OC)cc1 (configuration not stated),-25.6,-25.7%,-27.3%[46.1 µM],x
N#Cc1ccc(CN2CCN(C(=O)CNC(=O)Cc3cccc4ccccc34)CC2)cc1,-68.0*,u,u,u
SMILES,HCMV inh,FMDV antiviral,Lassa entry inh,MARV entry inh
COc1ccc(O)c2c(=O)c3c(OC)cc4c(c3oc12)C1C=COC1O4 (configuration not stated),-62.3*,x,x,x
Cc1nnc(NC(=O)c2cccc(S(=O)(=O)N3CCN(C)CC3)c2)s1,0.2,-1.5%,11.9%,-10.1%
CCc1ccc(CN(Cc2ccco2)C(=O)c2cc(-c3ccc(Cl)cc3)on2)cc1,-5.0,-1.8%,-10.8%[46.1 µM],22.6%[46.1 µM]
C[C@@H](NC(=O)c1ncn2c1c(=O)[nH]c1ccc(Br)cc12)c1ccccc1,-99.8*,0.0%,x,x
C=Cc1ccc(Cn2c(C(=O)O)c(CNC3CCCCC3)c3ccc(C)cc32)cc1,7.5,16.5%,27.0%[46.1 µM],x
CCC(CNc1cc(OC)cc2cccnc12)NC1CCCCC1 (configuration not stated),-23.3,-18.7%,x,x
CC(=O)Nc1ccc2nc(NC(=O)c3ccc([N+](=O)[O-])o3)sc2c1,-102.3*,-16.3%,u,u
CCCCc1c(-c2ccccc2OC)ncn1CCc1cccc(OC)c1,-24.6,22.4µM*,x,x
O=C(Nc1cccc(F)c1)C1CCN(S(=O)(=O)c2ccc3[nH]c4c(c3c2)CCCCC4)CC1,+,0.0%,u,x
CCOc1ccc(-c2cc(N)n(S(=O)(=O)c3ccc(OC)c(OC)c3)n2)cc1,-60.2*,-17.8%,x,0.6%
CCOC(=O)[C@]12CCC=C1N(Cc1ccco1)C(=O)[C@H](CC(=O)NCc1ccc(OC)c(OC)c1)C2,4.9,-21.3%,x,x
Cc1cccc(NC(=O)Cn2c(=O)oc3cc(S(=O)(=O)NCc4ccccc4)ccc32)c1,16.8,4.4%,x,u
Cn1c(SCC2CCCO2)nnc1C1CCN(Cc2ccc(-c3cccc(Cl)c3)o2)CC1 (configuration not stated),x,-9.5%,x,x
CSc1nnc(NC(=O)c2cc(=O)c3cc(C)cc(C)c3o2)s1,-20.0,21.4%,5.2%,-1.8%
COc1ccc(Cl)cc1NC(=O)C1CCN(S(=O)(=O)c2ccc3c(c2)CC(C)N3C(C)=O)CC1 (configuration not stated),-63.0*,u,-8.1%[46.1 µM],x
COc1ccc(/C=N/Nc2nnc(Cc3ccc(OC)c(OC)c3)c(=O)[nH]2)cc1,-68.0*,-1.1%,-3.4%,-51.7%
Cc1c(C(=O)OCC2CCCO2)[nH]c2c1C(=O)CC(c1ccc(N(C)C)cc1)C2 (configuration not stated),-27.9,20µM*,x,0.9%
CCc1ccc2ncc(S(=O)(=O)c3ccc(Cl)cc3)c(N3CCN(CC)CC3)c2c1,-39.8,0.0%,x,u
CCn1c(Cc2ccccc2)n[nH]c1=S,-13.5,-5.1%,x,x
CCC(=NCCO)c1c(O)n(C2CCCCC2)c(=O)[nH]c1=O,15.1,-5.4%,-15.0%,3.7%
Cc1ccc(NC(=S)NC(NC(=O)c2ccccc2C)C(Cl)(Cl)Cl)c(C)c1 (configuration not stated),-26.0,-26.1%,u,23.1µM*
COC(=O)[C@]12CCCCC=C1N(Cc1cccc3ccccc13)C(=O)[C@H](CC(=O)NCc1ccc(OC)c(OC)c1)C2,-86.4*,14.1µM*,x,x
Cn1nnnc1SCCCNCc1ccccc1OCc1ccccc1Cl,-63.3*,-29.2%,-18.6%[46.1 µM],u
Cc1ccc(-n2ncc3c(=O)n(Cc4ccccc4C)cnc32)cc1C,9.8,22.1%,u,16.5%[46.1 µM]
Cc1nn(C)c(Oc2ccc(Cl)cc2)c1C(=O)Nc1ccc(F)cc1F,-60.4*,0.0%,1.3%,-20.5%
COc1ccc(N2CCN(C(=O)CSc3nc(-c4ccc(C(C)C)cc4)no3)CC2)cc1,2.9,3.5%,14.8%[46.1 µM],x
Cc1ccc(NC(=O)c2cc(C)n(-c3cccc(C)c3)c2C)cc1,-5.4,9.9%,10µM*,6.51µM*
C=CCOc1c(Cl)cc(CNCCCN2CCOCC2)cc1OC,-9.6,4.6%,13.1%[46.1 µM],10µM*
